# According to PubChem BioAssay (NCI):
# About 83,000 compounds went through this panel and 20% of them were active in at least one assay; those are over-represented in the sample as a whole.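 In brief: 96-well plates, 48 h treatment, single concentration, percent growth endpoint.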 A number with no mark means an inactive call. The source made the active and inactive calls. How the source made its calls: active means growth percent below 10; inactive means the rest.
# Columns and labels:
# Test in all cases: NCI-60 one-dose screen, 48 h (100 = growth as untreated, 0 = no growth, -100 = all killed)
# Settings in all cases: 10 µM unless noted
# HCT-15 colon = system: HCT-15 colon
# HT29 colon = system: HT29 colon
# SNB-75 CNS = system: SNB-75 CNS
# SNB-19 CNS = system: SNB-19 CNS
# U251 CNS = system: U251 CNS
# PC-3 prostate = system: PC-3 prostate
# SK-MEL-5 melanoma = system: SK-MEL-5 melanoma
# UACC-62 melanoma = system: UACC-62 melanoma
# LOX IMVI melanoma = system: LOX IMVI melanoma
# SK-MEL-28 melanoma = system: SK-MEL-28 melanoma
Compound,growth (HCT-15 colon),growth (HT29 colon),growth (SNB-75 CNS),growth (SNB-19 CNS),growth (U251 CNS),growth (PC-3 prostate),growth (SK-MEL-5 melanoma),growth (UACC-62 melanoma),growth (LOX IMVI melanoma),growth (SK-MEL-28 melanoma)
CC(/C=C1\SC(=S)N(CC(=O)NC(Cc2c[nH]c3ccccc23)C(=O)O)C1=O)=C\c1ccccc1 (stereo not given),103%,110%,87.2%,98.8%,105%,97.6%,96.4%,88.3%,92.9%,
CCOC(=O)c1c2c(n3c1NCC3)-c1ccccc1C2=O,99.3%,98.1%,83.5%,99.3%,101%,91.1%,93.3%,98.6%,97.9%,
CCCCCCC(=O)Nc1ncc(Cc2ccc(C)cc2)s1,35.5%,15.4%,-0.16% (active),44.2%,39%,41.7%,36.9%,31.1%,44.1%,66.5%
CCn1cc(C(=O)N/N=C/c2ccc(Br)cc2)c(=O)c2cc(F)c(N3CCNC(C)C3)c(F)c21 (stereo not given),-18.9% (active),-31.7% (active),85.6%,54.5%,1.38% (active),68.3%,82.4%,101%,-78.2% (active),
O=C(OC[C@@H]1CO1)c1cccc2c(=O)c3ccccc3[nH]c12,-5.09% (active),-7.33% (active),-88.2% (active),-7.9% (active),-15.7% (active),-21.1% (active),-90.9% (active),-89.2% (active),-78.1% (active),
CNCc1cccc2c1OCCOCCN(C)C(=O)CN(C)S(=O)(=O)c1ccc(cc1)-c1cnc(N)c(n1)C(=O)N2,66.3%,11.6%,-19.2% (active),25.5%,-62.3% (active),57.9%,55.4%,4.98% (active),10.3%,
CCCCCCCC/C=C\CCCCCCCCOc1ccc(CC(=O)NCC[N+](C)(C)C)cc1,60.4%,24.5%,34.6%,13.4%,16.9%,4.88% (active),87.3%,61.3%,83.2%,
COc1ccc2nc(Cl)c(/C=C/C(=O)c3ccc(NC(=O)CSc4nnc(-c5ccc(Cl)c(Cl)c5)n4-c4ccccc4)cc3)cc2c1,105%,90.1%,84.1%,91.3%,87.4%,72.5%,94.5%,86.2%,97.6%,
COC1=CC(c2ccc[nH]2)=N/C1=C\c1[nH]c(C)c(CC(=O)OCc2ccccc2)c1C,-11% (active),4.42% (active),-7.14% (active),23.5%,-21% (active),2.94% (active),-91.5% (active),-31.7% (active),-75.4% (active),
CCN1C(=O)N(CC)C2C1NN=c1s/c(=C\c3cc4ccccc4[nH]3)c(=O)n12 (stereo not given),12%,5.58% (active),32.1%,45.1%,7.49% (active),13.2%,-5.91% (active),22.2%,17.4%,52.2%
COc1ccc(NC(=O)c2cccc(C3CCc4c(cc(OC)c(OC)c4OC)O3)c2)cc1 (stereo not given),17.3%,6.06% (active),13.1%,33.3%,23.4%,5.96% (active),4.29% (active),31.6%,28.7%,
C#CC#CC#CC#CC#CC#CC#CC#CC[C@H]1OC[C@@H](COC(=O)O[C@@H](C(=O)O[C@H]2C[C@@]3(O)[C@@H](OC(=O)c4ccccc4)[C@@H]4[C@]5(OC(C)=O)CO[C@@H]5C[C@H](O)[C@@]4(C)C(=O)[C@H](OC(C)=O)C(=C2C)C3(C)C)[C@@H](NC(=O)c2ccccc2)c2ccccc2)O1,95.2%,7.9% (active),32.8%,55.8%,43.4%,45.7%,64.8%,50.9%,41.1%,
COc1ccc(C/C(C)=C(\c2ccc(O)cc2)c2ccc(OCCN3CCCC3)cc2)cc1,102%,88.4%,94.2%,103%,106%,96.8%,111%,102%,98.3%,
N=c1c2c(=N)n3c(nc2nc2n1-c1ccccc1Sc1ccccc1-2)sc1cc(Cl)ccc13,15.7%,26.4%,53.4%,30.7%,9.17% (active),19.4%,-12.8% (active),13.8%,13.5%,
C[C@@H]1O[C@@H](O[C@@H]2C[C@H](c3ccc4c(c3O)C(=O)C3=C(C4=O)[C@@]4(O)C(=O)C[C@](C)(O)C[C@@]4(O)C=C3)O[C@H](C)[C@H]2O)C[C@H](O)[C@@H]1O,98.9%,106%,86.8%,91.8%,97.5%,90.5%,100%,94.2%,91%,
C#CC#CC#CC#CC#CC#CC#CC#CC[C@H]1OC[C@H](COC(=O)O[C@@H](C(=O)O[C@H]2C[C@@]3(O)[C@@H](OC(=O)c4ccccc4)[C@@H]4[C@]5(OC(C)=O)CO[C@@H]5C[C@H](O)[C@@]4(C)C(=O)[C@H](OC(C)=O)C(=C2C)C3(C)C)[C@@H](NC(=O)c2ccccc2)c2ccccc2)O1,99.5%,8.74% (active),37.6%,50.3%,37.8%,32.7%,60.5%,46.2%,39.7%,52.1%
CN1CCN(C(=O)c2cc(-c3ccc4ncnc(N5CCc6cc(F)c(Cl)cc65)c4c3)cnc2N)CC1,5.57% (active),13.6%,-35.3% (active),13%,15.4%,1.89% (active),-97.1% (active),-52.1% (active),-41.4% (active),-0.0571% (active)
Cc1ccc(C)c(-n2c(-c3ccc(Br)cc3)csc2=NC(=O)c2ccccc2F)c1,57.9%,55.5%,84.6%,93.7%,46.4%,22.7%,46.9%,60.7%,76.9%,
Cn1cc(C(=O)c2nc(-c3c[nH]c4ccc(Br)cc34)no2)c2cc(Br)ccc21,56.1%,44%,73.7%,86.2%,52%,39.3%,83.4%,86.1%,78.3%,
O=C1Nc2ccccc2/C1=C/c1cn(C[C@@H](O)Cn2c3ccccc3c(=O)c3ccccc32)c2ccccc12,73.9%,77.8%,63.6%,73.1%,75.2%,51.1%,67.1%,69.2%,69.1%,95.4%
COc1cccc2c(N=NC(=O)c3ccc(S(N)(=O)=O)cc3)c(O)[nH]c12,98.8%,106%,95.1%,97.1%,101%,99.1%,99.4%,99.8%,99.5%,
Cc1c(N2CN3C[C@H](C)N4CN(c5c(C)n(C)n(-c6ccccc6)c5=O)CN5C[C@@H](C)N(C2)C3C54)c(=O)n(-c2ccccc2)n1C (stereo not given in full),96.4%,102%,107%,101%,105%,94.2%,102%,96.7%,96%,101%
O=c1[nH]cnc2c1C(c1ccc(Br)cc1)c1sc3c(F)cccc3c1O2 (stereo not given),99.2%,104%,85.1%,91.8%,95.9%,82.9%,98.7%,82.5%,99.2%,
CCCCCCOC(=O)CC1=C(C)/C(=C/c2[nH]c(-c3ccc[nH]3)cc2OC)N=C1C,-34.9% (active),1.26% (active),-5.75% (active),12.8%,-68.8% (active),-23% (active),-92.1% (active),-64.5% (active),-82% (active),
C=C1C(=O)O[C@H]2[C@H]1CC/C(COC(=O)NCCCCCCCCNC(=O)OC/C1=C/CC[C@@]3(C)O[C@H]3[C@H]3OC(=O)C(=C)[C@@H]3CC1)=C\CC[C@@]1(C)O[C@@H]21,-83.9% (active),-67.1% (active),-19.8% (active),6.51% (active),-48.2% (active),-64.3% (active),-85.3% (active),-70.8% (active),-78.2% (active),
COc1cc(Nc2c3ccc(Cl)cc3nc3ccc(OC)cc23)c2ncccc2c1,23.8%,38.1%,70.1%,66.6%,31.5%,38%,33%,36.4%,29.3%,
Cc1ccccc1OCC(O)COc1ccccc1C,79.1%,103%,112%,94.9%,86.1%,94.8%,93.6%,81.9%,97.6%,101%
